Measurements taken from PubChem BioAssay (NCI).
The panel holds about 79,000 compounds, 15% with a hit somewhere; the sample as a whole holds those more often. The source made the active and inactive calls. Rule as the data show it: active = growth inhibition above about 70%; inactive = the rest.

Legend:
[1] = NCI Yeast Anticancer Drug Screen. Data for the wt1 strain (AID 149);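 also: 0% = growth of vehicle-treated wt1 cultures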; settings: S. cerevisiae wt1 strain (SPY 50644) growth inhibition, hits give high values
In short: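 Yeast wt1 strain exposed to compounds; growth inhibition measured relative to vehicle-treated controls.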

[2] = NCI Yeast Anticancer Drug Screen. Data for the rad50EPP+ strain (AID 151);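 also: 0% = growth of vehicle-treated control cultures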; settings: S. cerevisiae rad50 mutant strain, hits give high values
In short: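 Yeast strain carrying rad50 alteration (rad50EPP+) exposed to compounds; growth inhibition measured relative to vehicle-treated controls.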

[3] = NCI Yeast Anticancer Drug Screen. Data for the mgt1 strain (AID 153); settings: S. cerevisiae mgt1 mutant growth inhibition, hits give high values
In short: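 Yeast mgt1 strain (DNA repair/cell-cycle alteration panel) exposed to compounds; growth inhibition measured relative to vehicle-treated controls.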

[4] = NCI Yeast Anticancer Drug Screen. Data for the mec2-1 strain (AID 157); settings: S. cerevisiae mec2-1 strain, hits give high values
In short: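 mec2-1 yeast strain, carrying an alteration in DNA damage repair or cell cycle control, was exposed to compounds; growth inhibition was measured relative to vehicle-treated controls.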

[5] = NCI Yeast Anticancer Drug Screen. Data for the sgs1 mgt1 strain (AID 161);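 also: 0% = growth of cultures given vehicle only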; settings: S. cerevisiae sgs1 mgt1 strain, hits give high values
In short: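 This yeast growth screen uses a strain with defined DNA-repair lesions; compound-treated growth is compared with vehicle-treated growth.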

[6] = NCI Yeast Anticancer Drug Screen. Data for the CLN2oe strain (AID 163);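 also: 0% = growth of vehicle-only control cultures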; settings: S. cerevisiae CLN2oe strain, hits give high values
In short: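 Yeast cells carrying a defined cell-cycle control alteration were exposed to test compounds. Growth inhibition was scored against vehicle-treated control cultures.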

[7] = NCI Yeast Anticancer Drug Screen. Data for the cln2 rad14 strain (AID 165);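 also: 0% = growth equal to vehicle treated cultures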; settings: S. cerevisiae cln2 rad14 strain, hits give high values
In short: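 Yeast carrying cln2 and rad14 alterations (cell cycle control and DNA damage repair) were exposed to compounds. Growth inhibition was measured against vehicle-treated controls.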

[8] = NCI Yeast Anticancer Drug Screen. Data for the bub3 strain (AID 167); settings: S. cerevisiae bub3 mutant strain, hits give high values
In short: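 Compounds were applied to a genetically altered yeast strain carrying a cell-cycle control defect. Growth inhibition was scored against vehicle-treated controls.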

[9] = NCI Yeast Anticancer Drug Screen. Data for the wt2 strain (AID 169);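 also: 0% = growth of vehicle-treated yeast cultures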; settings: S. cerevisiae wt2 strain growth inhibition, hits give high values
In short: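 Yeast cells were exposed to test compounds, and growth inhibition was measured relative to vehicle-treated controls.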

[10] = NCI Yeast Anticancer Drug Screen. Data for the sgs1 strain (AID 173);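 also: 0% = growth of vehicle-only control cultures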; settings: S. cerevisiae sgs1 mutant, hits give high values
In short: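 Yeast mutant strains carrying defined defects in DNA damage repair or cell cycle control were exposed to test compounds. Growth inhibition was scored against vehicle-treated controls.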

[11] = NCI Yeast Anticancer Drug Screen. Data for the mlh1 rad18 strain (AID 175); settings: S. cerevisiae mlh1 rad18 strain growth inhibition, hits give high values
In short: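 Growth inhibition of the yeast strain was measured after compound exposure and expressed relative to vehicle-treated controls. The strain carries defined defects in DNA damage repair.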

[12] = NCI Yeast Anticancer Drug Screen. Data for the rad18 strain (AID 177); settings: S. cerevisiae rad18 mutant growth inhibition, hits give high values
In short: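 Yeast carrying a defined DNA damage repair alteration were exposed to compounds. Growth inhibition was expressed relative to vehicle-treated controls.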

[13] = NCI Yeast Anticancer Drug Screen. Data for the rad50 strain (AID 155);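 also: 0% = growth of vehicle-only cultures of the same strain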; settings: S. cerevisiae rad50 strain growth inhibition, hits give high values
In short: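 Yeast carrying a defined DNA repair defect were exposed to test compounds, and growth was compared with vehicle-treated controls to give percent inhibition.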

[14] = NCI Yeast Anticancer Drug Screen. Data for the rad14 strain (AID 159);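 also: 0% = growth of vehicle-treated control cultures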; settings: S. cerevisiae rad14 strain growth inhibition, hits give high values
In short: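 Yeast cells carrying a defined DNA-repair defect were exposed to compounds, and growth inhibition was calculated relative to vehicle-treated control cultures.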

[15] = NCI Yeast Anticancer Drug Screen. Data for the mlh1 strain (AID 171);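 also: 0% = growth of vehicle-treated control cultures of the same strain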; settings: S. cerevisiae mlh1 strain growth inhibition, hits give high values
In short: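 Yeast carrying a defined genetic alteration in DNA damage repair or cell cycle control were exposed to test compounds. Growth inhibition was measured relative to vehicle-treated controls.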

[16] = at 5.0 µM (retest, dose inferred, filed as 0.5)
[17] = at 50.0 µM (retest, dose inferred, filed as 5.0)

Measured: growth inhibition

Cc1c2ccncc2c(C)c2c1oc1ccccc12
inactive: [1]; at 1.2 µM 1% | [1]; at 3.7 µM 2% | [1]; at 11.0 µM 10% | [2]; at 1.2 µM 52% | [3]; at 1.2 µM -1% | [3]; at 3.7 µM 6% | [3]; at 11.0 µM 10% | [3]; at 33.0 µM 61% | [4]; at 1.2 µM 5% | [4]; at 3.7 µM 13% | [4]; [16] 29% | [4]; at 11.0 µM 17% | [4]; at 50.0 µM 51% | [5]; [16] 4% | [5]; at 50.0 µM 44.8% | [6]; at 1.2 µM 12% | [6]; at 3.7 µM 30% | [6]; at 11.0 µM 53% | [7]; [16] 31% | [8]; at 1.2 µM 19% | [8]; at 3.7 µM 24% | [8]; [16] 27% | [8]; at 11.0 µM 40% | [9]; at 1.2 µM 7% | [9]; at 3.7 µM 17% | [9]; at 11.0 µM 57% | [10]; at 1.2 µM -5% | [10]; at 3.7 µM -6% | [10]; at 11.0 µM 16% | [11]; [16] 64% | [11]; at 50.0 µM 50.1% | [12]; at 1.2 µM -2% | [12]; at 3.7 µM 32% | [12]; at 11.0 µM 56%
active: [1]; at 33.0 µM 89% | [1]; at 100.0 µM 97% | [2]; at 3.7 µM 82% | [2]; at 11.0 µM 84% | [2]; at 33.0 µM 98% | [2]; at 100.0 µM 97% | [3]; at 100.0 µM 98% | [4]; at 33.0 µM 80% | [4]; [17] 93% | [4]; at 100.0 µM 98% | [5]; [17] 93% | [6]; at 33.0 µM 89% | [6]; at 100.0 µM 97% | [7]; [17] 93% | [7]; at 50.0 µM 94.2% | [8]; at 33.0 µM 88% | [8]; [17] 94% | [8]; at 50.0 µM 96.4% | [8]; at 100.0 µM 98% | [9]; at 33.0 µM 94% | [9]; at 100.0 µM 98% | [10]; at 33.0 µM 93% | [10]; at 100.0 µM 95% | [11]; [17] 90% | [12]; at 33.0 µM 95% | [12]; at 100.0 µM 98%

CCCCCC(=O)C(C)(c1nc2n(c1O)/C(=N/C(=O)Nc1ccc(Cl)cc1)N=N2)c1nc2n(c1O)/C(=N/C(=O)Nc1ccc(Cl)cc1)N=N2
inactive: [1]; at 1.2 µM 3% | [1]; at 3.7 µM -4% | [1]; at 11.0 µM -3% | [1]; at 33.0 µM 1% | [1]; at 100.0 µM 18% | [2]; at 1.2 µM 8% | [2]; at 3.7 µM 16% | [2]; at 11.0 µM 32% | [2]; at 33.0 µM 60% | [13]; at 1.2 µM 6% | [13]; at 3.7 µM 0% | [13]; [16] -7% | [13]; at 11.0 µM 6% | [13]; at 33.0 µM 24% | [13]; [17] 14% | [13]; at 50.0 µM -11.6% | [13]; at 100.0 µM 44% | [4]; at 1.2 µM -3% | [4]; at 3.7 µM -1% | [4]; [16] 20% | [4]; at 11.0 µM 2% | [4]; at 33.0 µM 8% | [4]; [17] 41% | [4]; at 50.0 µM -11.2% | [4]; at 100.0 µM 30% | [14]; at 1.2 µM -1% | [14]; at 3.7 µM 2% | [14]; at 11.0 µM -2% | [14]; at 33.0 µM 4% | [14]; at 100.0 µM 50% | [5]; [16] 12% | [5]; [17] 64% | [5]; at 50.0 µM -5.1% | [6]; at 1.2 µM -5% | [6]; at 3.7 µM -8% | [6]; at 11.0 µM -5% | [6]; at 33.0 µM 2% | [6]; at 100.0 µM 27% | [7]; [16] -27% | [7]; [17] 3% | [7]; at 50.0 µM -23.3% | [8]; at 1.2 µM -6% | [8]; at 3.7 µM -9% | [8]; [16] -42% | [8]; at 11.0 µM -8% | [8]; at 33.0 µM -1% | [8]; [17] 38% | [8]; at 100.0 µM 20% | [9]; at 1.2 µM -1% | [9]; at 3.7 µM -1% | [9]; at 11.0 µM 4% | [9]; at 33.0 µM 19% | [9]; at 100.0 µM 45% | [15]; at 1.2 µM -4% | [15]; at 3.7 µM -1% | [15]; at 11.0 µM 6% | [15]; at 33.0 µM 22% | [15]; at 100.0 µM 59% | [10]; at 1.2 µM 2% | [10]; at 3.7 µM 1% | [10]; at 11.0 µM 6% | [10]; at 33.0 µM 25% | [10]; at 100.0 µM 54% | [11]; [16] -26% | [11]; [17] 55% | [11]; at 50.0 µM 7% | [12]; at 1.2 µM -1% | [12]; at 3.7 µM 7% | [12]; at 11.0 µM 9% | [12]; at 33.0 µM 21% | [12]; at 100.0 µM 51%
active: [2]; at 100.0 µM 79% | [8]; at 50.0 µM 98.2%
